Laboratory results reported in the supplement of paper PMC3724861.
This is one part of a sample in which hits are shown more often than they occur. The true hit rate is not given.

Each sequence was assayed on T1, Caupolican (Caup) homeodomain DNA-binding domain (assay: PBM E-score (8-mer, recovered from the published 9-mer minima) (E-score (dimensionless, -0.5 to 0.5)); Drosophila protein; higher = stronger relative binding preference, active = 0.31 or more).
T1 sequence: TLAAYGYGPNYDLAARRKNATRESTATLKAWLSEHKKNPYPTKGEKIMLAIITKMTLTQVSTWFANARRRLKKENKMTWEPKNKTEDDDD
Experimental: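 Protein binding microarray (PBM): in vitro transcribed/translated Caupolican (Caup) homeodomain DNA-binding domain (residues 214-303) applied at 100 nM to a universal 8-mer PBM array (Agilent AMADID 015681). The 8-mer enrichment score (E-score, range -0.5 to 0.5) was computed, and each 9-mer score is the minimum E-score of its two constituent 8-mers. The E-score is the same for a 9-mer and its reverse complement; 0.31 is the stated binding threshold.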

Sequence	PBM E-score
GAACACAC	0.217 (inactive)
CCCTTACA	0.152 (inactive)
GAGTAATA	0.167 (inactive)
GATGTGCA	0.102 (inactive)
CGACGATC	0.00125 (inactive)
GAAATGTA	0.131 (inactive)
AACATATG	≥ 0.356 (active)
ATCTACAT	0.29 (inactive)
ATGTAACA	0.429 (active)
GCCACCTA	-0.192 (inactive)
ACATAAAA	0.221 (inactive)
CTTAATCA	0.013 (inactive)
TAATACAA	0.278 (inactive)
ACCTTGTG	0.0927 (inactive)
CCCCTCGC	-0.261 (inactive)
ATATATCG	0.0746 (inactive)
CAGCGAAC	0.0117 (inactive)
GATATGGC	-0.0691 (inactive)
GATATTGA	0.0675 (inactive)
GCCGTATA	0.0675 (inactive)
AAGTACAC	0.288 (inactive)
CACCCACG	-0.151 (inactive)
ATCATAAC	0.156 (inactive)
ATAAACAC	0.251 (inactive)
CACATATA	0.251 (inactive)
AACAACCA	≥ 0.324 (active)

Sequence	PBM E-score
CGACATCA	0.284 (inactive)
CCTGTACG	0.0896 (inactive)
ACAACATA	0.411 (active)
ACACCACC	0.0972 (inactive)
AGTGATAA	0.126 (inactive)
CTATACAA	0.249 (inactive)
AGCATGGA	0.0568 (inactive)
CATACTGC	-0.0312 (inactive)
GGACATGA	0.304 (inactive)
CACCTACC	-0.0826 (inactive)
ATGACAGG	0.117 (inactive)
AGGAGTTG	0.0303 (inactive)
TGATTGCA	0.139 (inactive)
GGTCTCCA	-0.147 (inactive)
TAAACATA	≥ 0.367 (active)
CGGCTTAG	-0.235 (inactive)
AAGCCAGG	-0.171 (inactive)
GACAAATA	0.218 (inactive)
AACAAGTT	0.33 (active)
GGAGGGAA	-0.186 (inactive)
ATGTCATA	0.4 (active)
AGCATGAG	0.104 (inactive)
AATGTACC	0.192 (inactive)
ATACACGC	0.275 (inactive)
AGCATGTA	≥ 0.413 (active)
ATAACAGG	0.155 (inactive)

Sequence	PBM E-score
AACGACAG	0.164 (inactive)
CATAGGTA	0.0694 (inactive)
ATGTCTTA	0.284 (inactive)
CATCCCAC	-0.133 (inactive)
GATACATC	0.297 (inactive)
CAAAACGG	0.016 (inactive)
AATTACAG	0.244 (inactive)
ATTCCTTA	0.0011 (inactive)
AGATTGGC	-0.0959 (inactive)
AGAACGCC	-0.114 (inactive)
GCATGAAA	0.111 (inactive)
ACTGTGAT	0.066 (inactive)
ACTTGTCG	0.266 (inactive)
GCGGTCTA	-0.0746 (inactive)
GCCCTTCC	-0.169 (inactive)
CTGTTGAC	0.137 (inactive)
ATGAACAT	0.326 (active)
CGTACAGA	0.142 (inactive)
TGATGTAA	0.36 (active)
CCCTTGTC	0.177 (inactive)
GGTGTTTA	0.124 (inactive)
AGAGCAAG	0.0346 (inactive)
CGCAGGAA	-0.134 (inactive)
GGCCAGTA	-0.128 (inactive)
CCGATGCG	-0.173 (inactive)
ACATGTAT	0.469 (active)

Sequence	PBM E-score
AGTGGTGG	-0.0979 (inactive)
AATGACAG	0.219 (inactive)
GAACACCA	0.195 (inactive)
ACAAGATA	0.342 (active)
GCTGTAAA	0.128 (inactive)
CCGGAAAG	-0.15 (inactive)
GGTAACAA	0.316 (active)
GCGTTTAC	-0.0438 (inactive)
GAGACACC	-0.0907 (inactive)
ATCATGTC	≥ 0.42 (active)
GGTTGTAC	0.222 (inactive)
ATGTATAA	0.344 (active)
CATACACC	0.15 (inactive)
ACATGCTC	0.334 (active)
CATTTCAG	0.00691 (inactive)
AAATGTAG	0.0799 (inactive)
ACCTTAAA	-0.0366 (inactive)
CGCGGAGA	-0.112 (inactive)
AATGTATG	0.243 (inactive)
CGGTCATA	-0.0654 (inactive)
AGGCAAGC	-0.0636 (inactive)
GAAGTACA	0.269 (inactive)
CAGGTACA	0.298 (inactive)
AAACATCC	0.258 (inactive)
ACGTGTAA	≥ 0.394 (active)
ATATATTC	0.192 (inactive)

Sequence	PBM E-score
CTACAAAA	0.123 (inactive)
ACACGTAA	0.309 (inactive)
GAACACGA	0.32 (active)
GCACAAGA	0.0557 (inactive)
AATCCCTA	0.0149 (inactive)
CGTTATAC	0.0592 (inactive)
GTGGTTGA	0.0698 (inactive)
AATAGCCT	-0.0311 (inactive)
GAAGCGAA	-0.0567 (inactive)
GTGCTCCA	-0.0875 (inactive)
GAATGTCC	0.145 (inactive)
CGGTTACA	0.183 (inactive)
GATTGACA	0.276 (inactive)
CGCATGCA	0.025 (inactive)
AAGGGGTG	-0.101 (inactive)
ACCATGTA	≥ 0.422 (active)
CACATGAG	0.0472 (inactive)
ACAGGCGT	-0.013 (inactive)
ATACATAG	0.292 (inactive)
ACGCATAT	0.103 (inactive)
CTCGTGAA	0.027 (inactive)
GCATGAGC	-0.0712 (inactive)
ACAAGAAC	0.316 (active)
GCAAGGTA	0.0505 (inactive)
ACATGGAA	0.296 (inactive)
TATGTAAA	0.327 (active)

Sequence	PBM E-score
CTCACAGC	-0.124 (inactive)
AGAACAAG	0.329 (active)
ACACGACA	≥ 0.386 (active)
CTTCCAGC	-0.248 (inactive)
ACGTTCAT	0.101 (inactive)
CTTTACAA	0.137 (inactive)
GATGTATA	0.295 (inactive)
CAGTTTCG	-0.0432 (inactive)
GTACACAA	0.338 (active)
ATTGTTAC	0.307 (inactive)
GAGCAACA	0.0811 (inactive)
TACATACA	0.415 (active)
AGTACTAT	0.165 (inactive)
AAATACTT	0.1 (inactive)
CTTGTTTA	0.254 (inactive)
CCACCGGC	-0.281 (inactive)
CATCTGCG	-0.00421 (inactive)
AGAGGTGG	-0.107 (inactive)
AAAGAAGC	-0.0635 (inactive)
CTATTAGC	0.0355 (inactive)
TGATAACA	0.322 (active)
GATGAATC	0.106 (inactive)
ATCATGGG	-0.0312 (inactive)
GGATGTAC	0.305 (inactive)
AACGAGGA	0.0777 (inactive)
CCGAGCAG	-0.0223 (inactive)

Sequence	PBM E-score
GACTACAC	0.33 (active)
ATTTTCCC	-0.00887 (inactive)
AAAACATA	0.284 (inactive)
CATATCGG	0.0413 (inactive)
AATGTGTA	0.311 (active)
CGCATGTA	0.352 (active)
CTGAACAC	0.235 (inactive)
GGTTGTTA	0.324 (active)
AGTACATC	0.342 (active)
GCACTACA	0.176 (inactive)
AAATGTAT	0.241 (inactive)
ATATACAC	0.348 (active)
ACATATTC	0.329 (active)
ATAGCCTC	-0.0831 (inactive)
CGTGCTGA	0.0459 (inactive)
AGAGGATA	0.0175 (inactive)
ACGTTCGG	-0.177 (inactive)
ATACAACG	0.283 (inactive)
ACATATAT	0.343 (active)
AAGTTATA	0.163 (inactive)
AACACAAG	0.228 (inactive)
CGGTGTCA	0.193 (inactive)
CTCACAAG	0.0655 (inactive)
ACACCTCT	0.111 (inactive)
CAACTACA	0.287 (inactive)
CTTGTTCA	0.33 (active)

Sequence	PBM E-score
ATCGTTCG	0.0642 (inactive)
AGTAGTAA	0.168 (inactive)
GATGTAGC	0.166 (inactive)
ATAACACA	0.305 (inactive)
ACATGTGG	0.308 (inactive)
ACAAGACA	≥ 0.352 (active)
CATGGGGG	-0.157 (inactive)
CGGGCTTC	-0.289 (inactive)
AGAGCCTA	-0.0924 (inactive)
GGACAAGA	0.264 (inactive)
CATCTCAG	-0.0232 (inactive)
ACATAAAT	0.318 (active)
AACAAGCT	0.312 (active)
GTAGAGGA	0.00507 (inactive)
GACTCGCA	-0.115 (inactive)
TACCTTGA	0.0541 (inactive)
GCATGTCA	0.44 (active)
ACCTTCGT	-0.0522 (inactive)
ACATGCTG	0.332 (active)
ATGACAAA	0.248 (inactive)
AGGTTATG	0.044 (inactive)
TAACACCA	0.247 (inactive)
AGTTCTAT	0.0299 (inactive)
AGGCCCAG	-0.214 (inactive)
ACACCCTC	-0.0435 (inactive)
CAGTTCAA	-0.0476 (inactive)

Sequence	PBM E-score
CCAGACAC	0.05 (inactive)
CGTCGGCC	-0.224 (inactive)
CTTGTTAC	0.365 (active)
ACAGATAT	0.159 (inactive)
ATCTGTGC	0.0661 (inactive)
CAGTTAAC	-0.00501 (inactive)
ATACAATA	0.26 (inactive)
GAGATGCA	-0.024 (inactive)
AATGTACT	0.269 (inactive)
CCAAGTAG	-0.0584 (inactive)
GGATGTAA	0.299 (inactive)
ATTTGTAG	0.239 (inactive)
AAAGTACA	0.276 (inactive)
GTCCCTAA	-0.0722 (inactive)
ATGTATGA	0.352 (active)
CACACAAC	0.14 (inactive)
ATGTTCAG	0.295 (inactive)
AAAGATTT	-0.00222 (inactive)
AAGGCGCG	-0.205 (inactive)
CCATGTTC	0.368 (active)
